Experimental data reported in PubChem BioAssay (Tox21).
Where “and” joins values, the source holds several entries; their conditions need not be identical. Identical values can stand only once. Records with an inconclusive call do not appear. Calls of active or inactive are those of the source. The call rests on the fitted dose curve; in most records, active means well fitted activation curve with a large enough effect in the repeat runs; inconclusive means weak or mixed curves; inactive means flat fitted curve, though single readings scatter.

test: A CellTox Green Cytotoxicity Assay to monitor cytotoxicity in HepG2 cells - 8 hour (AID 1224890); details: CellTox Green fluorescence; series mostly up to 76.8 µM; cytotoxicity increase: at the top concentration; further: nearly all actives have a fitted effect of over 45% in size
Source text: National Center for Advancing Translational Sciences [NCATS]
NIH Chemical Genomics Center [NCGC]
U.S. Environmental Protection Agency [EPA]
National Institutes of Environmental Health Sciences [NIEHS]
National Toxicology Program [NTP]
Cell-based models are critical for drug discovery. Determining the natural cytotoxic effects resulting from test compounds is an essential research activity. A CellTox Green Cytotoxicity Assay to monitor cytotoxicity in real time of continues cell culture during 40 hours of the compound treatment was used to screen Tox21 10K library compounds in HepG2 cells. CellTox Green Cytotoxicity Assay is a nonlytic, homogeneous, biofluorescent method to measure cytotoxicity in cell culture after experimental manipulation. The assay system uses a proprietary asymmetric cyanine dye that is excluded from viable cells but preferentially stains the dead cell's DNA. […] Viable cells produce no appreciable increases in fluorescence. Therefore, the fluorescence signal produced by the binding interaction with dead cell DNA is proportional to cytotoxicity.
The mixture of HepG2 cell suspension and reagents were dispensed at 600cells/6 ul/well in 1536-well tissue culture treated black solid bottom plates using a Multidrop dispenser. After the assay plates were incubated at a 37 C/5% CO2 incubator for 5 hours, 23 nL of compounds dissolved in DMSO, positive and negative controls was transferred to the assay plate by a pintool work station. The plates were incubated at 37 C for 40 hours. The fluorescence intensity were measured at 0h, 8h, 16h, 24h, 32h and 40h time points using ViewLux plate reader during compound treatment.
On the % scale 0 is the no-effect control and ±100 the full control effect; potency means the concentration at half of the fitted maximal effect.

Structure (SMILES)	cytotoxicity increase	Potency
CN(C)CCN1CCN(c2cccc(Cl)c2)C1=O	-16.1% [at 35.3 µM] (inactive)	
CCCC(=O)OCCc1ccccc1		43.6 µM (active)
O=C(O)CN(CCN(CC(=O)O)CC(=O)O)CC(=O)O		1.74 µM (active)
CCCCCCCCCCCCCC[N+](C)(C)Cc1ccccc1		26.8 µM (active) and 20 mM (active)
CCC(COC(=O)CCS)(COC(=O)CCS)COC(=O)CCS	-18% (inactive)	
CCCC[P+](C)(CCCC)CCCC	-2.47% (inactive)	
O=C(O)O	4.8% [at 6.97 µM] (inactive)	
c1ccc(C(O[C@@H]2CCCN(CCc3ccc4c(c3)OCO4)C2)c2ccccc2)cc1	3.27% (inactive)	
CCCC1CCC(=O)CC1	-0.837% (inactive)	
COC(=O)C1=C(C)NC(C)=C(C(=O)OCCN2CCN(C(c3ccccc3)c3ccccc3)CC2)C1c1cccc([N+](=O)[O-])c1 (stereo not given)	-6.8% [at 35.3 µM] (inactive)	
O=C(Nc1ccc2c(O)c(N=Nc3ccc(N=Nc4ccc(S(=O)(=O)O)cc4)cc3)c(S(=O)(=O)O)cc2c1)c1ccccc1	-46.3% (inactive)	
[Cu+]	3.55% (inactive)	
CCN(CC)c1ccc2c(-c3ccc(S(=O)(=O)O)cc3S(=O)(=O)[O-])c3ccc(=[N+](CC)CC)cc-3oc2c1	-25.5% (inactive)	
Cc1ccc(N/N=c2\c(=O)cc/c(=N\Nc3ccc(S(=O)(=O)O)cc3)c2=O)c(C)c1	-23.5% (inactive)	
CC(=O)OCC=C(C)C	-5.99% [at 35.3 µM] (inactive)	
CCCCC/C=C\C/C=C\CCCCCCCC(=O)O		inactive
OC12N=C(c3ccccc3)SC1Cc1cc(Cl)ccc12 (stereo not given)	12.7% (inactive)	
CC(C)CCOC(=O)/C=C/c1ccccc1	-1.61% (inactive)	
CCCCCC(C)OC(=O)COc1ccc(Cl)c2cccnc12 (stereo not given)	9.88% (inactive)	
CC(=O)c1ccc(C(C)=O)cc1	7.89% (inactive)	

Structure (SMILES)	cytotoxicity increase	Potency
Cc1cc(C(C#N)c2ccc(Cl)cc2)c(Cl)cc1NC(=O)c1cc(I)cc(I)c1O (stereo not given)	-2.59% [at 35.3 µM] (inactive)	
CC1(C)CCC[C@]2(C)[C@H]3CCO[C@]3(C)CC[C@@H]12	-0.0369% (inactive)	
CCOC(=O)NNc1ccc(N(CC)CC(C)O)nn1 (stereo not given)	2.35% [at 35.3 µM] (inactive)	
COc1cc(/C=C/c2ccccc2)oc(=O)c1	-3.13% (inactive)	
O[C@@H]([C@H](O)[C@H](O)CBr)[C@H](O)CBr	-4.89% (inactive)	
C#C[C@]1(OC(C)=O)CC[C@H]2[C@@H]3CCC4=C[C@@H](OC(C)=O)CC[C@@H]4[C@H]3CC[C@@]21C	0.408% [at 35.3 µM] (inactive)	
Cc1cccc(C)c1NC(=O)c1ccc(N)cc1	4.93% [at 35.3 µM] (inactive)	
Cc1cc(=O)oc2cc(O)cc(O)c12	1.43% (inactive)	
CC1(C)CC(O)CC(C)(C)N1	-2.73% (inactive)	
O=S(=O)(O)c1ccc(N=Nc2c(O)ccc3ccccc23)cc1	-28.2% (inactive)	
OC[C@H]1O[C@H](O[C@H]2O[C@H](CO)[C@@H](O)[C@H](O)[C@H]2O)[C@H](O)[C@@H](O)[C@@H]1O	0.892% (inactive)	
Cc1cc(C(C)(C)C)c(O)c(C)c1Cn1c(=O)n(Cc2c(C)cc(C(C)(C)C)c(O)c2C)c(=O)n(Cc2c(C)cc(C(C)(C)C)c(O)c2C)c1=O	-4.39% (inactive)	
Cc1cc(C)c(/C=C2\C(=O)Nc3ccccc32)[nH]1		19 µM (active)
C/C=C/C=C/COC(=O)C(C)C	13% (inactive)	
Nc1nc(N)nc(-c2cc(Cl)ccc2Cl)n1	9.24% [at 35.3 µM] (inactive)	
Cc1nc(-c2ccc(Cl)cc2)oc1COC(C)(C)C(=O)O	14.6% [at 35.3 µM] (inactive)	
NC[C@H]1O[C@H](O[C@H]2[C@H](O[C@@H]3O[C@H](CO)[C@@H](O)[C@H]3O)C(O)[C@H](N)C[C@@H]2N)[C@H](N)[C@@H](O)[C@@H]1O (stereo not given in full)	12.8% [at 6.97 µM] (inactive)	
O=C1OC2(c3ccc(O)cc3Oc3cc(O)ccc32)c2ccc(N=C=S)cc21		15.8 µM (active)
COc1cc(S(=O)(=O)O)c(C)cc1N=Nc1c(O)ccc2cc(S(=O)(=O)O)ccc12	-30.5% (inactive)	
CCC(CC)C(C)CCOC(C)=O (stereo not given)	8.08% (inactive)	
